# Laboratory results from publication PMC7862700, “An all-to-all approach to the identification of sequence-specific readers for epigenetic DNA modifications on cytosine”.
# How the values were obtained:
# Experiment in all cases: DAPPL (digital affinity profiling via proximity ligation, sequencing); 10 mM Tris-HCl pH 7.5, 50 mM NaCl, 1 mM DTT, 4% glycerol, room temperature, 30 min; GST-TFs on glutathione beads, 16-mer random dsDNA library, 0.1% formaldehyde crosslink after washing; high values mean tight binding
# FLI1 = target: T1, FLI1 (Homo sapiens, UniProt Q01543 1-452); settings: protein: recombinant; tags: N-terminal GST; dsDNA, one strand shown
# T1 sequence: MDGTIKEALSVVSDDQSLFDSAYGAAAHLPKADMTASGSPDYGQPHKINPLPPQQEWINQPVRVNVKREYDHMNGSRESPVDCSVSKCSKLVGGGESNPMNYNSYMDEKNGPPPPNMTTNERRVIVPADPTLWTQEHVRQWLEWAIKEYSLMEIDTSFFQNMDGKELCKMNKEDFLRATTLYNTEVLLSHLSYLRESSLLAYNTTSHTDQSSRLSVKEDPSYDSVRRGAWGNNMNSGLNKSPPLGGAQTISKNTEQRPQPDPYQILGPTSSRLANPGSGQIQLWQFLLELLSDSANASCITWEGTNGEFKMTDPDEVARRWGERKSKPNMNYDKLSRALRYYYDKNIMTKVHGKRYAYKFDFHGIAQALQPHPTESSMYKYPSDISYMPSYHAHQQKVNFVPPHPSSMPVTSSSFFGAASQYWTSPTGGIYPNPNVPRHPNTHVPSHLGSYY
# Summary of the method: (§1)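 The binding signal reported is, for every hexamer, its read frequency for a factor over its read frequency for the tag-only sample. Reads came from pools of yeast-expressed, GST-fused human transcription factors on glutathione beads, barcoded with DNA and mixed with that sample, which were incubated with 200 nmole of a random double-stranded 16-mer DNA library in Tris/NaCl/DTT/glycerol buffer at room temperature for 30 min. After washing, the pools were crosslinked with 0.1% formaldehyde, proximity-ligated with BsaI/T4 ligase for 1 h at 37 °C, PCR-amplified and sequenced on an Illumina NextSeq500.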
# ELK1 = target: T2, ELK1 (Homo sapiens, UniProt P19419 1-428); settings: protein: recombinant; tags: N-terminal GST; dsDNA, one strand shown
# T2 sequence: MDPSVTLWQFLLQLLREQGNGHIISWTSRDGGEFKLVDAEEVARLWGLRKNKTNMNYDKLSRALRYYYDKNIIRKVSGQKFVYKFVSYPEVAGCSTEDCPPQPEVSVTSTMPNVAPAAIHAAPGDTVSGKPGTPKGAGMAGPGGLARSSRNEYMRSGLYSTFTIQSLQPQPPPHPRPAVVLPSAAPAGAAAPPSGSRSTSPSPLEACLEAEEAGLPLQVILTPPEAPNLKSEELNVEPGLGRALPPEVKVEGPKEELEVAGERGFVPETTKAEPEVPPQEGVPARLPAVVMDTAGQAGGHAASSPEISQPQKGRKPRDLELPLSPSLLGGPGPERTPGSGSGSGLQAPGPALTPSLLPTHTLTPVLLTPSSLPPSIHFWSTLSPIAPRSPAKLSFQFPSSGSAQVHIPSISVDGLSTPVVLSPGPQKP
# Summary of the method: as §1
# GABPA = target: T3, GABPA (Homo sapiens, UniProt Q06546 1-454); settings: protein: recombinant; tags: N-terminal GST; dsDNA, one strand shown
# T3 sequence: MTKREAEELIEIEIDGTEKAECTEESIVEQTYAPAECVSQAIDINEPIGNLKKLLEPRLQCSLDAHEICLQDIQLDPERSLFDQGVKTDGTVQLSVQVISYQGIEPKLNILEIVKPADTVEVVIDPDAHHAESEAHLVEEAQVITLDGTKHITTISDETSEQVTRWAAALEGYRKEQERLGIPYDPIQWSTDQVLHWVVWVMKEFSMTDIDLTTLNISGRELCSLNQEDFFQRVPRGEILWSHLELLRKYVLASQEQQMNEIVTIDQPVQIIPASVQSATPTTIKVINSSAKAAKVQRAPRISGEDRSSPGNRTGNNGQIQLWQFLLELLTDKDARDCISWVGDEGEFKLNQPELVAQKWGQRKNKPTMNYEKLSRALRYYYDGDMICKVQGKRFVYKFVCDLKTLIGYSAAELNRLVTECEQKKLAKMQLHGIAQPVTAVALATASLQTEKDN
# Summary of the method: as §1
# ERG = target: T4, ERG (Homo sapiens, UniProt P11308 1-479); settings: protein: recombinant; tags: N-terminal GST; dsDNA, one strand shown
# T4 sequence: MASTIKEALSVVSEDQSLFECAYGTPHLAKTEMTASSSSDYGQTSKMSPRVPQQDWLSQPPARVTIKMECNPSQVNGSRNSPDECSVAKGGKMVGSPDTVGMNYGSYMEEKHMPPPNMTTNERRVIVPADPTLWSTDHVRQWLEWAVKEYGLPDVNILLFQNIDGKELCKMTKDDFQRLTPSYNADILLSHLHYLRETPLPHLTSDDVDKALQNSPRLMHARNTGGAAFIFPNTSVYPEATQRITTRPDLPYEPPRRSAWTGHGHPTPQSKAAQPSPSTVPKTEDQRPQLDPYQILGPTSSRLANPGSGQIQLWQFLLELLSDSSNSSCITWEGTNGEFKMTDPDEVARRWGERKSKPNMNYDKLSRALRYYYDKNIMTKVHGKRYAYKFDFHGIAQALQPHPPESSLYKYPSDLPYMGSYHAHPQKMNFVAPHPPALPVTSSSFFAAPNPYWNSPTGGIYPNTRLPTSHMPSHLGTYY
# Summary of the method: as §1
# ELF1 = ELF1 (Homo sapiens, UniProt P32519 1-619); settings: protein: recombinant; tags: N-terminal GST; dsDNA, one strand shown
# ELF1, sequence (P32519 whole entry): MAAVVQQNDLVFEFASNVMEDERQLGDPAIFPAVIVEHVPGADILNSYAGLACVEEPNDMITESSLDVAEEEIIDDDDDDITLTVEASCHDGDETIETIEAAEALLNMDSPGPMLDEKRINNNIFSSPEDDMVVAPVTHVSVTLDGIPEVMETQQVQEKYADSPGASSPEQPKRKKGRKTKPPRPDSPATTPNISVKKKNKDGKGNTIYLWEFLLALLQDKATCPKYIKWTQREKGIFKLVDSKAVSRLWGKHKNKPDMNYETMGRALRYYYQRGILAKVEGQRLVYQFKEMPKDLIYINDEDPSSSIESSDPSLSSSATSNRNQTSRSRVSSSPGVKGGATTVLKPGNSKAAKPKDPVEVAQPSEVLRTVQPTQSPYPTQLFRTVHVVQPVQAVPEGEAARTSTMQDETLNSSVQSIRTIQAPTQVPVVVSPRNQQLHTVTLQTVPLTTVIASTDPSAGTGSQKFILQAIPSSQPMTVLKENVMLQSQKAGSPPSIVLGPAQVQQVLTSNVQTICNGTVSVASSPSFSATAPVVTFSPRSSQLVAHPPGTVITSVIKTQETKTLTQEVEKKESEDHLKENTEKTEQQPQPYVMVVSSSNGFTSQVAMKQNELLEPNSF
# Summary of the method: as §1
# EHF = target: T5, EHF (Homo sapiens, UniProt Q9NZC4 1-300); settings: protein: recombinant; tags: N-terminal GST; dsDNA, one strand shown
# T5 sequence: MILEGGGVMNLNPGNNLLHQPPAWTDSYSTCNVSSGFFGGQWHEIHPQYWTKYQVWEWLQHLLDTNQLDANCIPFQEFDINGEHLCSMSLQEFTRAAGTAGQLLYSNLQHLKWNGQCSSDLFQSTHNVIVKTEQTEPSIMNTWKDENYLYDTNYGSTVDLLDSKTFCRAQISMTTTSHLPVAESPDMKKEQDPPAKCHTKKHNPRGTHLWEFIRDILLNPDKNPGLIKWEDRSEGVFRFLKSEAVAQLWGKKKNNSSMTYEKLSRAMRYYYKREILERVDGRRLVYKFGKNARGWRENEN
# Summary of the method: as §1
# SPI1 = SPI1 (Homo sapiens, UniProt P17947 1-270); settings: protein: recombinant; tags: N-terminal GST; dsDNA, one strand shown
# Summary of the method: as §1
# SPIB = SPIB (Homo sapiens, UniProt Q01892 1-262); settings: protein: recombinant; tags: N-terminal GST; dsDNA, one strand shown
# SPIB, sequence (Q01892 whole entry): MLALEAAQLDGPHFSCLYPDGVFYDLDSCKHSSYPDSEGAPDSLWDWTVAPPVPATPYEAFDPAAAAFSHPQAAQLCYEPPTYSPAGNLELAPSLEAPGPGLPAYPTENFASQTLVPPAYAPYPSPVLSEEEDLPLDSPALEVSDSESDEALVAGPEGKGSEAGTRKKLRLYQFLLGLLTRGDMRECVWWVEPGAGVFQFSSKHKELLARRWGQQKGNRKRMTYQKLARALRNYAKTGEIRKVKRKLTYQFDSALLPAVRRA
# Summary of the method: as §1
# FEV = target: T6, FEV (Homo sapiens, UniProt Q99581 1-238); settings: protein: recombinant; tags: N-terminal GST; dsDNA, one strand shown
# T6 sequence: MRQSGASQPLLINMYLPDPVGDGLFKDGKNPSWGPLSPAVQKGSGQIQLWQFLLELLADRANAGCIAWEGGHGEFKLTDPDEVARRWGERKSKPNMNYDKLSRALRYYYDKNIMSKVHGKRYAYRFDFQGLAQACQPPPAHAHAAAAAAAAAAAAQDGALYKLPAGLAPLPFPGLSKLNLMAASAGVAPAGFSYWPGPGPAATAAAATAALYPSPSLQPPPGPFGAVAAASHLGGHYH
# Summary of the method: as §1
# ETV5 = ETV5 (Homo sapiens, UniProt P41161 1-510); settings: protein: recombinant; tags: N-terminal GST; dsDNA, one strand shown
# ETV5, sequence (P41161 whole entry): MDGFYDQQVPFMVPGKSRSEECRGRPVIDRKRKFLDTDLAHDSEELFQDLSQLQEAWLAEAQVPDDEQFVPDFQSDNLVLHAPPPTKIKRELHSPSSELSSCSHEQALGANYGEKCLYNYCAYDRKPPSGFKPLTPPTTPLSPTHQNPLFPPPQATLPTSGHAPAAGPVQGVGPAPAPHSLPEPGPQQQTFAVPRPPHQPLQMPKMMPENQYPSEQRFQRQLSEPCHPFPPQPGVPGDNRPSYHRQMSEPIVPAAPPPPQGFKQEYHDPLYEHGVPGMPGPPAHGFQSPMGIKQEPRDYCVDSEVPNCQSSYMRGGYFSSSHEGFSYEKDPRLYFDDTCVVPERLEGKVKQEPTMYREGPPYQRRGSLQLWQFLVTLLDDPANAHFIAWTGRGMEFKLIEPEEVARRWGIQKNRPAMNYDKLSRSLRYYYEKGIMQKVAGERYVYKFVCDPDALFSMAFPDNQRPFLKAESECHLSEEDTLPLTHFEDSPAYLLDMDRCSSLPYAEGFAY
# Summary of the method: as §1
# HSF1 = HSF1 (Homo sapiens, UniProt Q00613 1-529); settings: protein: recombinant; tags: N-terminal GST; chain copies: 3; dsDNA, one strand shown
# HSF1, sequence (Q00613 whole entry): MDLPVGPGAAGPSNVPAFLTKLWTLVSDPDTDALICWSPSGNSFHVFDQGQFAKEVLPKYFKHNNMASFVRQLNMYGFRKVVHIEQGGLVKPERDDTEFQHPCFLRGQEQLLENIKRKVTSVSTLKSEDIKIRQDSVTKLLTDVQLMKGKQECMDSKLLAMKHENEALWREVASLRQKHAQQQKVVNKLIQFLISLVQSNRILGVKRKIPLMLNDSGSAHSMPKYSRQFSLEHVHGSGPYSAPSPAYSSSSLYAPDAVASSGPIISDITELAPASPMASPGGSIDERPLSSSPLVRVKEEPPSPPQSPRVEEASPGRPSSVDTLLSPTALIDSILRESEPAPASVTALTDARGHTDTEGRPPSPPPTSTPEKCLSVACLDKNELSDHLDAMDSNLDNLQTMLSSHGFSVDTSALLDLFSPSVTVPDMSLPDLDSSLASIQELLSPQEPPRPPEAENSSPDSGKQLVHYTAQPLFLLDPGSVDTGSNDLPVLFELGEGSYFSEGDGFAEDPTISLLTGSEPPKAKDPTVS
# Summary of the method: as §1
# ELF4 = ELF4 (Homo sapiens, UniProt Q99607 1-663); settings: protein: recombinant; tags: N-terminal GST; dsDNA, one strand shown
# ELF4, sequence (Q99607 whole entry): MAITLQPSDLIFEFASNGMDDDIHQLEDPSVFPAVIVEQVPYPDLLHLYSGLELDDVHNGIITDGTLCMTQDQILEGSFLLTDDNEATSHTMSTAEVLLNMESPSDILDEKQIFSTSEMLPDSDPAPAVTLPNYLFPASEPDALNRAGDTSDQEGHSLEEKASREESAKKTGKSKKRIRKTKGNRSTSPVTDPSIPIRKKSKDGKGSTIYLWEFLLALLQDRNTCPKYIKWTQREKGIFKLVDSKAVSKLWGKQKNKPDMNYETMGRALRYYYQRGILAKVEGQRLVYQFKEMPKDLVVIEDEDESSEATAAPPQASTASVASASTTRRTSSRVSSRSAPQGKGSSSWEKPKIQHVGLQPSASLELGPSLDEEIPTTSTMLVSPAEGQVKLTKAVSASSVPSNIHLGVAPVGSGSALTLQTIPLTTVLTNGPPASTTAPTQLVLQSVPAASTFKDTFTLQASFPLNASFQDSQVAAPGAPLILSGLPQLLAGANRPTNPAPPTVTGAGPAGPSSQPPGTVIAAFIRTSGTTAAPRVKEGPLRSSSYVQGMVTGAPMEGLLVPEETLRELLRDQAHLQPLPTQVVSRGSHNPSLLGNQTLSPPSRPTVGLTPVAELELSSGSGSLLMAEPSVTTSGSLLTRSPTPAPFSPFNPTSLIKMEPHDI
# Summary of the method: as §1
# ELK4 = target: T7, ELK4 (Homo sapiens, UniProt P28324-2 1-405); settings: protein: recombinant; tags: N-terminal GST; dsDNA, one strand shown
# T7 sequence: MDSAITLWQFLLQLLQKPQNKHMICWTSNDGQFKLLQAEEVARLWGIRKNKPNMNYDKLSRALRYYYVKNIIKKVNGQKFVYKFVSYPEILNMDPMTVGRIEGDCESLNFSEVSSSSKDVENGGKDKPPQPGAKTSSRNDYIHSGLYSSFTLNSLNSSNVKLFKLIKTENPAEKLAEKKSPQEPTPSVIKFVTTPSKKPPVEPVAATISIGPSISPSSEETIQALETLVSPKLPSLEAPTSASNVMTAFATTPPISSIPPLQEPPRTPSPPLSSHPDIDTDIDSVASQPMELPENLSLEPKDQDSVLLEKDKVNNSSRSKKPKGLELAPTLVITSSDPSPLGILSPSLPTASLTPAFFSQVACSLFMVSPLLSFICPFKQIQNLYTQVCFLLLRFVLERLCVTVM
# Summary of the method: as §1
# ETV2 = target: T8, ETV2 (Homo sapiens, UniProt O00321 1-342); settings: protein: recombinant; tags: N-terminal GST; dsDNA, one strand shown
# T8 sequence: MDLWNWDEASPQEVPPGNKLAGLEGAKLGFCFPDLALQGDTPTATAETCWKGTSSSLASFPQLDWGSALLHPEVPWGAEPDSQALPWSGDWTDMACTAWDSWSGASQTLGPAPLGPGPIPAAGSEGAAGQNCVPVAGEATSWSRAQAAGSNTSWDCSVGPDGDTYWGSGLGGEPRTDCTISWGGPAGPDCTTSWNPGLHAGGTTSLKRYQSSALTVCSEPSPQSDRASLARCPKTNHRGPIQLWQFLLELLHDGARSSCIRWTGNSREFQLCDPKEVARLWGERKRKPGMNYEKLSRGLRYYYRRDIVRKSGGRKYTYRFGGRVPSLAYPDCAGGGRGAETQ
# Summary of the method: as §1
# CRX = CRX (Homo sapiens, UniProt O43186 1-299); settings: protein: recombinant; tags: N-terminal GST; dsDNA, one strand shown
# CRX, sequence (O43186 whole entry): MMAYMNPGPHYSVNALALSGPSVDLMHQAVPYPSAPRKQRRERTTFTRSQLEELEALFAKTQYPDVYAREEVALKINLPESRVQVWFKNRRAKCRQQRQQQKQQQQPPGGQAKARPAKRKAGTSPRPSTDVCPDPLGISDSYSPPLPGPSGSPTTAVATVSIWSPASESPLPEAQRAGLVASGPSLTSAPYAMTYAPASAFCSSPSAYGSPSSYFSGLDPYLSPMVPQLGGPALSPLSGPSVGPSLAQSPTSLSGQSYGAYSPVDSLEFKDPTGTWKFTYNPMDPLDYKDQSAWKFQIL
# Summary of the method: as §1
# ETV1 = ETV1 (Homo sapiens, UniProt P50549 1-477); settings: protein: recombinant; tags: N-terminal GST; dsDNA, one strand shown
# ETV1, sequence (P50549 whole entry): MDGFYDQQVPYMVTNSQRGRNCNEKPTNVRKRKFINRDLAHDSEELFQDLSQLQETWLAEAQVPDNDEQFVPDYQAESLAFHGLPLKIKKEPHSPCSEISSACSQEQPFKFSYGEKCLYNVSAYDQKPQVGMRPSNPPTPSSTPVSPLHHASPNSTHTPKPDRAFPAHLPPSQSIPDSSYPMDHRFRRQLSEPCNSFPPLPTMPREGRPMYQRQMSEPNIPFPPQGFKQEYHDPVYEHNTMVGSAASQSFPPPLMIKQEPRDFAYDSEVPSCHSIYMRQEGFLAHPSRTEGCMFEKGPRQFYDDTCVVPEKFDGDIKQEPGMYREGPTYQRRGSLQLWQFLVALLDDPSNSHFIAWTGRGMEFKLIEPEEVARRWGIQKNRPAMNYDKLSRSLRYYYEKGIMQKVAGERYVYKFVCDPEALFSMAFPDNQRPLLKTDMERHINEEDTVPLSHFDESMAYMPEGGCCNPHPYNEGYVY
# Summary of the method: as §1
sequence,measurement,setting,value
GGTATA,binding signal,FLI1,"1.04 fold enrichment (6-mer frequency, TF over GST control)"
same,binding signal,ELK1,"1.16 fold enrichment (6-mer frequency, TF over GST control)"
same,binding signal,GABPA,"1.02 fold enrichment (6-mer frequency, TF over GST control)"
same,binding signal,ERG,"1.05 fold enrichment (6-mer frequency, TF over GST control)"
same,binding signal,ELF1,"1.09 fold enrichment (6-mer frequency, TF over GST control)"
same,binding signal,EHF,"1.11 fold enrichment (6-mer frequency, TF over GST control)"
same,binding signal,SPI1,"1.07 fold enrichment (6-mer frequency, TF over GST control)"
same,binding signal,SPIB,"1.06 fold enrichment (6-mer frequency, TF over GST control)"
same,binding signal,FEV,"1.08 fold enrichment (6-mer frequency, TF over GST control)"
same,binding signal,ETV5,"1.1 fold enrichment (6-mer frequency, TF over GST control)"
same,binding signal,HSF1,"1.08 fold enrichment (6-mer frequency, TF over GST control)"
same,binding signal,ELF4,"1.08 fold enrichment (6-mer frequency, TF over GST control)"
same,binding signal,ELK4,"1.1 fold enrichment (6-mer frequency, TF over GST control)"
same,binding signal,ETV2,"1.05 fold enrichment (6-mer frequency, TF over GST control)"
same,binding signal,CRX,"1.02 fold enrichment (6-mer frequency, TF over GST control)"
same,binding signal,ETV1,"1.11 fold enrichment (6-mer frequency, TF over GST control)"
